Each structure is given as a SMILES string. The whole screen tested about 410,000 compounds, of which about 18,000 (4.4%) were called active. About 7% were inconclusive and are not listed. The full list was thinned out, with actives kept by preference. Unmarked numbers belong to inactive results. Cut-off read from the data, not from the text of the source: active = activity change below about -60%; inconclusive = no clear call, values can overlap the other calls; inactive = above about -39%.
% is set by controls: 0 for no effect and ±100 for the full control effect.

A short description of this assay: qHTS Assay for inhibitors of the human cytomegalovirus (HCMV). As to conditions: HFF cells, HCMV-luciferase reporter, 72 h; at 57.5 µM; stronger effect = lower value. An excerpt: NCGC Assay Overview: Infection with human cytomegalovirus (HCMV) continues to pose significant threats for pregnant women and immunocompromised hosts. HCMV causes serious morbidity and mortality in transplant recipients, and congenital HCMV is the leading infectious cause of mental retardation and deafness in children. In the 1990s, the annual costs associated with the disease burden of congenital CMV were estimated at around $2 billion. A HCMV vaccine is not available yet and HCMV therapies result in intolerable side effects and emergence of drug resistant viruses. […] Towards this goal we have developed and characterized a luciferase HCMV reporter that was initially used in 96 well plates and then optimized to 1536-well plates for utilization in screening of the MLSMR collection, the NGCG diversity collection and the NCGC Pharmaceutical Collection of approved and investigational drugs.
NCGC Assay Protocol Summary:
This is a cell-based assay for HCMV inhibition in HFFs cells. The screening used 2 compound doses and the HCMV-luciferase at MOI of 1 PFU/cell. Cells were treated and infected with HCMV. At 72 h post infection cell lysates were collected and luciferase activity was determined using the Glomax-Multi + Detection System (Promega, Madison, WI). Data were normalized to the controls for basal activity (buffer only) and known HCMV inhibitors Salinmoycin.
1536-well assay protocol for the assay:
(1) Add 3 ul CMV/HFF cell culture. 1000 cells/well in DMEM nirmal media.
(2) Incubate 16 hr at 37C.
(3) Add 23 nl control compound, 10uM of Salinomycin.
(4) Add 23 nl compounds in DMSO solution.
(5) Add 3 ul CMV suspension. Final 1 puf/ul, Virus stock 2000pfu/ul
(6) Incubate 72 hrs at 37C.
(7) Add 4 ul OneGlo Luc Reagent.
(8) Incubate 5 min at room temperature.
For orientation: In qHTS, concentration-response curves come from the screen itself.
Consider `COc1ccc(-c2cc(-c3ccccc3)nc3c2COc2ccc(Cl)cc2-3)cc1`, for which the activity change, negative = inhibition is 9.57%.
The same measure for `Cc1ccc2nc(COc3ccccc3NC(=O)Nc3ccc(F)c(Cl)c3)cc(=O)n2c1`: 9.77%.
Under `CCn1c(C)c(C)c2cc(C(=O)NCCc3cc(OC)ccc3OC)ccc21` stands 0%; under `CCCCOCCCNC(=O)C[C@@H]1C[C@@]2(C(=O)OCC)CCCC=C2N(CCC2=CCCCC2)C1=O`, 22.8%; under `COc1ccccc1NC(=O)CSc1nnc(CNC(=O)c2ccccc2F)o1`, -5.51%.
The same measure for `O=C(Nc1ccc2oc(-c3ccc(O)c(Br)c3)nc2c1)c1cc2ccccc2o1`: 17.1%; for `Clc1ccccc1CSc1nncn2c1cc1occc12`: -18.9%; for `Cc1ccc(N(Cc2cc(=O)[nH]c3ccccc23)C(=O)CCl)cc1`: -101% (active).
For the molecule `Cc1ccc(Cl)cc1N1CCN(C(=O)c2cnc3c(-c4ccc(F)cc4)c(C)nn3c2C)CC1`, the activity change, negative = inhibition is 7.36%.
Under `COC(=O)CNC(c1ccccc1Cl)c1cc(Br)ccc1NC(=O)CCN1CCOCC1` (stereo not drawn) stands -21.3%; under `Cc1cc2c(cc1C)N1C(=O)c3cc4ccccc4cc3NC(=O)C1C(=O)N2` (stereo not drawn), -73.2% (active).
For the molecule `O=C(NCc1ccncc1)c1ccc(NS(=O)(=O)c2cccc([N+](=O)[O-])c2)cc1`, the activity change, negative = inhibition was -29%.
Take `COc1ccc(-n2ncc3c2CC(C)(C)CC3NC(=O)CCc2c(C)nn(C)c2C)cc1` (stereo not drawn): the activity change, negative = inhibition was -35%.
Under `COc1ccc(NC(=O)NNC(=O)COc2cc(C)c(Cl)c(C)c2)c(OC)c1` stands -4.84%; under `COc1ccc2c(c1)[C@]13CCCCC1C(C2)N(C)CC3` (stereo partly drawn), -2.65%.
Under `Cc1ccc(C(=O)Nc2c(C(=O)NC(C)(C)C)oc3ccccc23)cc1` stands -18.8%.
For the molecule `Cc1ccc(CNC(=O)CCCNC(=O)c2ccc(Cl)cc2)n1C`, the activity change, negative = inhibition is 43.4%.
The same measure for `CCOc1cccc(CC(=O)N2CCc3c([nH]c4ccccc34)C2c2ccc(F)cc2)c1OCC` (stereo not drawn): -33.4%.
Under `O=S(=O)(c1ccc(C2CCCCC2)cc1)N1CCN(c2ccc(Cl)c(Cl)c2)CC1` stands 9.35%; under `CC1CCN(c2nc3ccc(C(=O)N4CCN(c5ccccc5)CC4)cc3s2)CC1`, 31.7%.
Take `O=C(c1ccco1)N1CCN(C(=O)C2CCCN(S(=O)(=O)c3cccc4nsnc34)C2)CC1` (stereo not drawn): the activity change, negative = inhibition was -12.2%.
Under `CC1CCc2sc(C(=O)N/N=C/C3CCCCC3)cc2C1` (stereo not drawn) stands 13.4%.
The same measure for `CC(=O)c1ccc(NC(=O)c2nc3nc(C)cc(C(F)F)n3n2)cc1`: 19.3%; for `CC(=O)Nc1c(-c2ccc(C)cc2)nc2ccc(Cl)cn12`: 7.31%; for `COc1cccc(-c2nc3ccc(N4CCN(C)CC4)cc3[nH]2)c1`: -68.2% (active).
In the case of `COc1ccccc1CN1CCC(CNC(=O)c2cnn(-c3ccccc3Cl)c2C2CCN(C(=O)OC(C)(C)C)CC2)CC1`, the activity change, negative = inhibition was -7.53%.
On to `COc1ccc(-c2nc3sc(CCNS(=O)(=O)c4ccc(F)c(C)c4)c(C)n3n2)cc1`, for which the activity change, negative = inhibition is -32.9%.
Under `Cc1nc(Nc2ccc(S(=O)(=O)N3CCCC3)cc2)c2nnn(Cc3ccccc3)c2n1` stands -1%; under `COc1ccccc1N1CCN(C(=O)c2ccc(Cl)c(S(=O)(=O)N3CCCC3)c2)CC1`, -64.9% (active); under `O=C(CCC(=O)N1CC2CCCN2c2ccccc21)NCc1ccccc1Cl` (stereo not drawn), -6.89%.
The same measure for `Cc1nc(SCCOc2ccc(Cl)cc2)[nH]c(=O)c1Cc1ccccc1`: -7.29%; for `CC(=O)Nc1ccccc1OC(=O)N1CCOCC1`: -15.8%.
With `Cc1ccccc1-n1c(=O)c2ccccc2n(Cc2ccc(F)cc2)c1=O`, the activity change, negative = inhibition is -13.5%.
The same measure for `CC(=O)N1CCCc2cc(S(=O)(=O)N3CCC(C(=O)NCc4ccc(F)cc4)CC3)ccc21`: 7.04%; for `Cc1ccc(S(=O)(=O)c2nnn3c2nc(N2CCN(c4ccccc4F)CC2)c2cc(Cl)ccc23)cc1C`: 11.3%.
The same measure for `O=C(c1cccc(-n2cccc2)c1)N1CCN(S(=O)(=O)c2ccc(F)cc2)CC1`: -6.27%; for `C=CCNC(=S)NNc1ncnc2sc3c(c12)CC(C)(C)OC3`: -105% (active).
Under `Cc1cccc(NC(=S)N2CCC(C(=O)c3ccc(F)cc3)CC2)c1` stands 15%.
`Cc1ccccc1NC(=O)Cn1c(=O)n(CCCCC(=O)NCc2ccccc2Cl)c(=O)c2ccccc21`: the activity change, negative = inhibition is 0.203%.
Under `Cc1ccc(-c2cc(C(F)(F)F)c(C#N)c(SCC(=O)Nc3ccccc3)n2)cc1` stands 1.85%; under `CCS(=O)(=O)c1nc(S(=O)(=O)c2ccc(C)cc2)c(NCc2ccc(Cl)cc2)s1`, -5.88%.
Under `C[C@@H]1C[C@@H]2O[C@H]2/C=C\C=C\C(=O)Cc2c(Cl)c(O)cc(O)c2C(=O)O1` stands -76.2% (active); under `COc1ccc(NC(=O)c2ccc3nc(CCc4ccccc4)oc3c2)c(OC)c1`, 15.1%; under `CCCCC(=O)Nc1ccc(C(=O)Nc2cc(C(F)(F)F)ccc2Cl)cc1`, -64% (active).
The same measure for `CC(c1ccccc1)n1c(NCCCn2ccnc2)nc2c1c(=O)[nH]c(=O)n2C` (stereo not drawn): 97.4%; for `CC(C)(O)C#Cc1ncc(C(F)(F)F)cc1Cl`: -30.8%; for `Cc1ccccc1CCNC(=O)C1CCN(c2nc3ccccc3nc2C(F)(F)F)CC1`: -6.7%.
Consider `O=C1C=CN2CCCC2CC1` (stereo not drawn), for which the activity change, negative = inhibition was -5.48%.
The same measure for `COc1ccccc1CNC(=O)c1ccc(CS(=O)c2ccccc2Cl)o1` (stereo not drawn): 9.25%; for `CC1CCN(c2ccc(S(=O)(=O)Nc3cc(C(=O)O)cc(C(=O)O)c3)cc2[N+](=O)[O-])CC1`: 31%; for `COc1cnc(-c2ccccn2)nc1Oc1ccc(C(C)(C)C)cc1`: -82.7% (active).
The same measure for `CCc1cc2c(SCC(=O)Nc3ncc(Cl)c(C)c3Cl)ncnc2s1`: -15.5%; for `CCOc1ccc(N(CC)S(=O)(=O)N2CCCC(C(=O)NCc3ccc(SC)cc3)C2)cc1` (stereo not drawn): -31%; for `CCCCOc1ccc(Cn2c(=O)oc3ccc(C)cc32)cc1OC`: -4.31%.
The same measure for `CCc1ccc(N(CC(=O)Nc2sc3c(c2C(=O)OC)CCCC3)S(C)(=O)=O)cc1`: 40.2%; for `O=C(NCCc1ccc(F)cc1)c1ccc(S(=O)(=O)N2CCCCC2)cc1`: -3.57%; for `CCOc1ccc(CNC(=O)C2CCCN(c3nnc(C)c4c(C)n(-c5ccccc5)nc34)C2)cc1` (stereo not drawn): -67.7% (active).
For `O=C(NCCC1=CCCCC1)c1ccc2c(c1)N(Cc1ccccc1F)C(=O)c1ccccc1S2(=O)=O`, the activity change, negative = inhibition was 2.55%.
As for `CC(C)NC(=O)N1CC(=O)N2[C@H](CO)[C@@H](c3ccc(Br)cc3)[C@H]2C1`, the activity change, negative = inhibition is 1.46%.
Under `COc1ccc(CCNc2cc(N3CCN(C(=O)c4ccccc4OC)CC3)ccc2[N+](=O)[O-])cc1OC` stands -94% (active).
For `CC(NC(=O)c1cc2c(=O)n3ccccc3nc2n(C(C)C)c1=N)c1ccccc1` (stereo not drawn), the activity change, negative = inhibition was 0.208%.
Under `Fc1ccc(-n2ncc3c(Nc4ccc(Oc5ccccc5)cc4)ncnc32)cc1` stands -35.2%.
The same measure for `O=C(NC(=S)NC1CCSC1=O)c1ccccc1F` (stereo not drawn): -2.85%; for `CC1=NN(C(=O)CCCc2ccccc2)C(O)(C(F)(F)F)C1` (stereo not drawn): -24.1%; for `CCN(CC)S(=O)(=O)c1ccc(C(=O)N=c2sc3cccc(OC)c3n2C)cc1`: -2.8%.
Under `O=C(C[C@H]1C(=O)N(c2ccc(F)c(F)c2)C[C@@H]1Cc1ccccc1)Nc1ccccc1` stands -93.1% (active); under `COc1cccc(NC(=O)Nc2ccc3c(c2)N(C)C(=O)c2ccccc2S3)c1`, -33.9%; under `COc1ccc(NC(=O)C2Cc3c(-c4cccc(NC(C)=O)c4)ccnc3O2)cc1OC` (stereo not drawn), -67.8% (active).
In the case of `OC[C@@H]1CN(Cc2ccncc2)C[C@H](n2cnc3c(N4CCN(c5ccccc5)CC4)ncnc32)O1`, the activity change, negative = inhibition was -88% (active).
Take `COc1ccccc1Cc1c(-c2ccc(Cl)cc2)nc2ccc(Cl)cn12`: the activity change, negative = inhibition was 13.1%.
With `O=C(CSc1nnc(N2CCOCC2)n1-c1cccc(F)c1)N1CCN(c2ccccn2)CC1`, the activity change, negative = inhibition was -18.8%.
Regarding `O=C(c1ccc(N2CCCC2=O)cc1)N1CCN(c2ccc(C(F)(F)F)cc2[N+](=O)[O-])CC1`, the activity change, negative = inhibition is -85.8% (active).
The same measure for `O=c1n(Cc2cccc(C(F)(F)F)c2)c2ccccc2c2nc(-c3ccccc3)nn12`: 26.8%; for `O=C(NCc1ccncc1)c1cccc(NS(=O)(=O)c2ccc(F)c(F)c2)c1`: -101% (active); for `COc1ccc(-c2cc(-c3nc(-c4cc(OC)c(OC)c(OC)c4)no3)[nH]n2)c(OC)c1`: -68.8% (active).
`O=C(CCNc1n[nH]c(=O)[nH]c1=O)N/N=C\c1ccc(Br)cc1`: the activity change, negative = inhibition is 0%.
In the case of `Cc1ccc(NC2=C(c3ccc(C(F)(F)F)cc3)C(=O)c3ccccc32)cc1F`, the activity change, negative = inhibition is -26.8%.
Under `Cc1ccc2cc(CCNC(=O)c3ccc4c(c3)OCO4)c(=O)[nH]c2c1` stands -60.5% (active); under `Cc1ccc(Nc2cc(C)nc3c(C)ccc([N+](=O)[O-])c23)cc1`, -65.6% (active); under `O=C(c1ccccc1F)N1CCC(c2nc3c(nnn3Cc3cccc(F)c3)c(=O)[nH]2)CC1`, 67.9%.
Under `Cc1ccccc1NC(=S)N(CCCN1CCOCC1)Cc1cccs1` stands -30.9%; under `COc1ccc(N(CC(=O)NCCc2ccc(Cl)cc2)S(=O)(=O)c2c(C)nn(C)c2C)cc1`, -14.4%.
Under `Cn1c(=O)c2c(SCC(=O)N3CCc4ccccc43)nc(-c3ccc(Cl)cc3)nc2n(C)c1=O` stands 17.9%.
Turning to `COc1ccc(Cn2c(C(=O)O)c(CNCCc3cccs3)c3ccc(OC)cc32)cc1`, the activity change, negative = inhibition was -4.9%.
The same measure for `O=C(/C=C/c1ccccc1[N+](=O)[O-])OCC(=O)N1CCCC1`: 11.1%.
Under `O=C(Nc1c(-c2ccc(F)cc2)nc2ccccn12)c1cccc(F)c1` stands -69.4% (active).
`Cc1ccc2c(c1)N(C(=O)Nc1ccc(Br)cc1F)CCO2`: the activity change, negative = inhibition is -2.87%.
Under `CC(C)N(Cc1ccccc1)C(=O)COC(=O)c1ccccc1SCC(=O)N1CCCC1` stands -8.52%.

For the origin of these results see PubChem BioAssay AID1259415 (National Center for Advancing Translational Sciences (NCATS), 2018).
